Experimental data from PubChem BioAssay (NCATS).
Inconclusive results are not listed. Active and inactive are the calls of the source. Calls follow the shape of the dose curve; as a rule, active = well fitted curve in the direction sought with a large enough effect; inconclusive = small, poorly fitted or top-dose-only effect, or another doubt; inactive = no such curve, though single readings can be large; an effect the other way counts as inactive or inconclusive.

Assays:
[1] = MultiTox-Fluor Cytotoxicity Assay - LYMP1-003 - Live Cells (AID 962);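 also: cells exposed to compound for 16 hours at 37 °C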
Method in brief: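 qHTS, 1536-well; 2500 cells/well LYMP1-003; 5 hr 37 C settle; cpd 16 hr 37 C; MultiTox-Fluor reagent 60 min RT; live-cell protease fluor. 405/510; Hill-fit AC50; tetraoctylammonium bromide pos. ctrl.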

[2] = Cell Viability - LYMP1-003 - Assay at 24 hr (AID 963)
Method in brief: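 Cells seeded at 2500/well, 5 hr at 37 C; compounds added; 24 hr at 37 C; CellTiter-Glo added, 30 min room temperature; luminescence read. Decrease in ATP taken as cytotoxicity, AC50 from Hill modelling.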

[3] = Cell Viability - LYMP1-003 - Assay at 40 hr (AID 964); also: nearly all actives have a fitted effect of over 60% in size
Method in brief: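 Cells were seeded at 2500 per well and incubated 5 hr at 37 C. Compounds were added across a concentration series and left 40 hr at 37 C. CellTiter-Glo was added for 30 min at room temperature before luminescence reading.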

[4] = Cell Viability - LYMP2-003 (AID 965);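 also: cells exposed to compounds for 24 h before reading; nearly all actives have a fitted effect of over 50% in size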
Method in brief: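 Human lymphoblastoid LYMP2-003 cells, 2500/well, exposed to compounds for 24 h at 37 C in complete medium. Viability read as intracellular ATP by CellTiter-Glo luminescence; AC50 from Hill-equation fits of qHTS concentration-response data.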

[5] = Cell Viability - LYMP2-004 (AID 966); also: nearly all actives have a fitted effect of over 65% in size
Method in brief: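 Cells seeded 2500/well, rested 5 hr at 37 C, dosed across a concentration series, incubated 24 hr at 37 C, then CellTiter-Glo added for 30 min at room temperature and luminescence read. Hill fitting gave AC50.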

[6] = Cell Viability - LYMP2-009 (AID 968); also: nearly all actives have a fitted effect of over 55% in size
[7] = Cell Viability - LYMP2-011 (AID 969); also: nearly all actives have a fitted effect of over 60% in size
Method in brief: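 2500 cells/well, 5 hr 37 C; compound added, 24 hr 37 C; CellTiter-Glo 30 min RT; luminescence. qHTS concentration-response, Hill-equation AC50. Tetraoctylammonium bromide positive control.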

[8] = Cell Viability - LYMP2-013 (AID 970); also: nearly all actives have a fitted effect of over 55% in size
Method in brief: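 qHTS; 2500 lymphoblastoid cells/well; 5 hr 37 C settle; cpd 24 hr 37 C; CellTiter-Glo, 30 min RT; luminescence. AC50 = Hill fit.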

[9] = Cell Viability - LYMP2-015 (AID 971); also: nearly all actives have a fitted effect of over 55% in size
Method in brief: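 Luminescent ATP read-out (CellTiter-Glo) served as the viability measure after lymphoblastoid cells were exposed to compounds for 24 hours at 37 C. Concentration-response data were fitted with the Hill equation to give AC50.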

[10] = Cell Viability - LYMP2-005 (AID 967)
Method in brief: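 Human lymphoblastoid LYMP2-005 cells, 2,500 per well in complete medium, rested 5 h at 37C then compound-treated 24 h at 37C. Intracellular ATP read by CellTiter-Glo luminescence after 30 min at room temperature; AC50 from Hill-equation fits of concentration-response data.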

Measured: Potency
Potency is read from the fitted curve at half-maximal effect.

Nc1nc2ccc([N+](=O)[O-])cc2s1
not listed: [10]
inactive: all other assays above

NCCO
inactive: all assays above

C#C[C@]1(O)CC[C@H]2[C@@H]3CCc4cc(O)ccc4[C@H]3CC[C@@]21C
not listed: [3] | [10]
inactive: all other assays above

c1cnc2c(c1)ccc1cccnc12
active: [3] 7.94 µM

CN1CCC[C@H]1c1cccnc1
inactive: all assays above

Nc1ccc(O)c(C(=O)O)c1
inactive: all assays above

COc1cc(/C=C/C(=O)CC(=O)/C=C/c2ccc(O)c(OC)c2)ccc1O
active: [2] 50.1 µM | [3] 39.8 µM | [4] 31.6 µM | [5] 31.6 µM | [6] 25.1 µM | [7] 31.6 µM | [8] 50.1 µM | [9] 50.1 µM
inactive: [1]

CCCOC(=O)c1ccc(O)cc1
inactive: all assays above

O=c1cc(-c2ccccc2)oc2ccccc12
inactive: all assays above

CN(C)c1ccc(N=NS(=O)(=O)O)cc1
inactive: all assays above

O=C1CN(/N=C/c2ccc([N+](=O)[O-])o2)C(=O)N1
inactive: [4] | [10]

CC1(C)S[C@@H]2[C@H](NC(=O)[C@H](N)c3ccccc3)C(=O)N2[C@H]1C(=O)O
inactive: all assays above

Nc1ccc(O)c([N+](=O)[O-])c1
not listed: [3] | [9]
inactive: all other assays above

COc1cc(CNC(=O)CCCC/C=C/C(C)C)ccc1O
not listed: [3]
inactive: all other assays above

CCCCCCCCCCCCCCCCCC(=O)O
inactive: all assays above

c1ccc2sc(SSc3nc4ccccc4s3)nc2c1
inactive: all assays above

CN(C)c1ccc(C(=C2C=CC(=[N+](C)C)C=C2)c2ccccc2)cc1
active: [1] 2 µM | [2] 2 µM | [3] 0.631 µM | [4] 0.501 µM | [5] 0.316 µM | [10] 0.501 µM | [6] 0.398 µM | [7] 0.316 µM | [8] 0.501 µM | [9] 0.316 µM

S=c1[nH]c2ccccc2s1
inactive: all assays above

N=C1N=C(N)c2cc3ccccc3cc21
active: [1] 50.1 µM | [2] 50.1 µM | [3] 39.8 µM | [4] 39.8 µM | [5] 39.8 µM | [10] 39.8 µM | [6] 39.8 µM | [7] 39.8 µM | [8] 39.8 µM | [9] 50.1 µM

CN(C)CCC(c1ccc(Cl)cc1)c1ccccn1 (configuration not stated)
not listed: [9]
inactive: all other assays above

Nc1ccc([N+](=O)[O-])cc1O
inactive: all assays above

CC(C)NCC(O)COc1cccc2ccccc12 (configuration not stated)
not listed: [6]
inactive: all other assays above

O=C(O)c1cc(O)c(O)c(O)c1
not listed: [3] | [4] | [5]
inactive: all other assays above

Oc1ccccc1O
inactive: [4]

O=C(O)/C=C\C(=O)O
inactive: all assays above
